# Source: PubChem BioAssay
# G9a block – blocks human histone lysine methyltransferase G9a; Potency, µM (highest dose often 102 µM), without a hit: at the highest dose activity, negative = inhibition, usual class: inhibitors; G9a H3K9 monomethylation, AlphaScreen, 2 h; 8.8% of 350,000 active; AID 504332; Q96KQ7; note: potency is the fitted concentration of half-maximal effect; % is set by controls: 0 for no effect and ±100 for the full control effect; nearly all actives have a fitted effect of over 75% in size
# Target sequence (Q96KQ7 913-1193 limits assumed): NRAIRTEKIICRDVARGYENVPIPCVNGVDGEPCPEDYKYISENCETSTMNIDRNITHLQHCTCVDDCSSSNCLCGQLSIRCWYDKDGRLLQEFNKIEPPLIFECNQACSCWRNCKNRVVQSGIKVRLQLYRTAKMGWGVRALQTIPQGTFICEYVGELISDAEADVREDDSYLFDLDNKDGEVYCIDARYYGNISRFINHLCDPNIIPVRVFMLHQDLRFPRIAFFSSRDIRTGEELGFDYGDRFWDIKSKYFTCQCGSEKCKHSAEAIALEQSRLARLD
#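 AlphaScreen read-out: biotin-H3K9 peptide (500 nM) methylation by 20 nM enzyme with 20 uM SAM, 2 h at room temperature after 15 min compound preincubation; anti-monomethyl H3K9 antibody plus donor/acceptor beads, 10 min dark.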
# Six1-Eya2 inh – inhibitors of human Six1/Eya2 interaction; Q15475+O00167; AlphaScreen GST-Six1/His-Eya2 binding, biochemical; stronger effect = lower value; activity change, % (concentration not given with the values); 0.56% of 360,000 active; in the data active = activity change below about -65%; inconclusive = mostly about -30% to -63%; note: % is set by controls: 0 for no effect and ±100 for the full control effect
#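 Six1/Eya2 binding was read as AlphaScreen signal after compounds were pinned into GST-Six1 plus His-tagged Eya2 (5X stock 250/500 nM) in pH 8.0 Tris/NaCl/TCEP buffer, beads added, then incubated 1 h, 37 C, dark.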
# CtBP-E1A inh – inhibitors of CtBP/E1A interaction | AlphaScreen GST-E1A/His-CtBP binding, 1536-well; stronger effect = lower value | activity change, % (test concentration not listed) | 0.49% of 340,000 active; in the data active = activity change below about -65%; inconclusive = mostly about -30% to -63%; note: % is set by controls: 0 for no effect and ±100 for the full control effect
#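 Protein mix (5X: 125 nM each GST-E1A, His-CtBP) was incubated with pinned compound 2 h at 37 deg C in dark, in 50 mM Tris pH 8.0 buffer with 300 mM NaCl. Glutathione donor and nickel acceptor beads followed; AlphaScreen signal read after 1 h.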
# HP1b binding inh – inhibitors of HP1-beta chromodomain binding to methylated histone tails | P83916 | Potency, µM (series often up to 114 µM), inactives show top-dose activity change, negative = inhibition, most hits filed as inhibitors | 0.56% of 390,000 active | AlphaScreen HP1-beta / biotin-H3K9me3 peptide binding; note: potency is the fitted concentration of half-maximal effect; nearly all actives have a fitted effect of over 70% in size
# Target sequence (P83916 whole entry, looked up): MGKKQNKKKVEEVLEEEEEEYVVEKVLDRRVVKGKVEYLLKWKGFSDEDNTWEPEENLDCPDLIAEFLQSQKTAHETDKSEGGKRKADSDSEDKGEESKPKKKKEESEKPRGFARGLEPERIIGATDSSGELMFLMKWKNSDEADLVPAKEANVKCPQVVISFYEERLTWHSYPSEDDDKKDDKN
#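 AlphaScreen: HP1-beta (50 nM) preformed 30 min with biotin-H3(1-18)K9me3 peptide (50 nM) in PBS pH 7.4, 0.01% Tween-20. Compound added for 30 min at RT, then streptavidin donor/nickel chelate acceptor beads (10 ug/mL) for 30 min.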
# JMJD2A Tudor – blocks the human JMJD2A Tudor domain; AlphaScreen JMJD2A-Tudor / H3K4me3 peptide binding; Potency, µM (doses to about 114 µM), for inactives: at the highest dose activity change, negative = inhibition, actives largely listed as inhibitors; 4.4% of 390,000 active; AID 504339; note: potency is the fitted concentration of half-maximal effect; % is set by controls: 0 for no effect and ±100 for the full control effect; nearly all actives have a fitted effect of over 50% in size
# BAZ2B inh – inhibitors of human BAZ2B bromodomain; AlphaScreen BAZ2B-H3K14Ac peptide displacement; Potency, µM (titrated, usually from 114 µM), for inactives: at the highest dose activity change, negative = inhibition, actives largely listed as inhibitors; 4.4% of 360,000 active; AID 504333; note: potency is the fitted concentration of half-maximal effect; % is set by controls: 0 for no effect and ±100 for the full control effect; nearly all actives have a fitted effect of over 60% in size
#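 In this displacement format the biotinylated H3(5-23) peptide acetylated at Lys14 serves as ligand at 50 nM, with BAZ2B at 50 nM in PBS pH 7.4 containing 0.01% Tween-20. Donor and acceptor beads are 10 ug/mL final.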
# * marks the source's active call; other numbers are inactive results; ? = inconclusive; . = not tested or not shown; [ ] = dose if it differs, or a comment. A selection: hits, their analogues and other compounds. The true share with any hit is near 10%. Unless noted, calls come from the whole dose curve; as a rule, active = well fitted inhibition curve with a large enough effect; inconclusive = small, poorly fitted or top-dose-only effect; inactive = no such curve, though single readings can be large or run the other way.
SMILES,G9a block,Six1-Eya2 inh,CtBP-E1A inh,HP1b binding inh,JMJD2A Tudor,BAZ2B inh
CCN(CC)C(=O)Oc1ccc2cc(Br)ccc2c1,108.0%[59 µM],16.7,12.6,171.8%,95.5%,78.3%
COc1ccc(-c2nc(CN3C(=O)CN=C(c4ccccc4)c4ccccc43)c(C)o2)cc1OC,-32.2%[59 µM],.,.,28.6%,-20.5%,?
O=C(N/N=C/c1c(O)n(CCc2ccccc2)c(=O)[nH]c1=O)c1ccncc1,20µM*,?,?,40.8%,-32.1%,56.2µM*
COc1ccc(CNCCc2ccccc2F)c(OC)c1C,79.4µM*,2.1,7.2,?,17.8µM*,?
CC1CN(c2ccc([N+](=O)[O-])cc2Cl)CCN1 (centres undefined),39.8µM*,-5.1,.,20.3%,-13.8%,-11.3%
O=C(N/N=C/c1c(O)n(CCc2ccc(F)cc2)c(=O)[nH]c1=O)c1ccncc1,123.2%[59 µM],?,-1.4,29.8%,?,50.1µM*
Cc1ccc(-n2c(O)c(/C=N/NC(=O)c3ccncc3)c(=O)[nH]c2=O)cc1C,?,-27.0,4.4,50.8%,56.2µM*,50.1µM*
O=C1NC(=S)N(c2ccc(F)cc2)C(=O)/C1=C/c1ccccc1O,-19.2%,1.5,1.6,30.6%,-2.9%,0.2%
COc1cc(C)c(CNCCc2c[nH]c3ccccc23)cc1C,?,?,.,?,22.4µM*,39.8µM*
CC(C)CC1C(=O)N2CCC[C@H]2[C@]2(O)O[C@](NC(=O)[C@@H]3C=C4c5cccc6[nH]c(Br)c(c56)C[C@H]4N(C)C3)(C(C)C)C(=O)N12 (some centres undefined),.,.,.,1.6%,?,.
C1CCc2nnnn2CC1,19.6%[59 µM],.,.,.,.,.
CC[C@@]1(c2ccc(N)cc2)CCC(=O)NC1=O,-25.8%[12.7 µM],.,.,.,.,.
COC(=O)C1=Nc2ccccc2/C1=C\c1c(O)n(-c2ccc(OC)cc2)c(=O)[nH]c1=O,9.3%[12.7 µM],-1.9,-9.6,9.8%,?,79.4µM*
CCOc1cccc(OCC)c2c(C)[n+](CC3CCCO3)c(C)c1-2 (centres undefined),?,-28.4,-6.2,-1.3%,35.5µM*,25.1µM*
COc1ccc2[nH]cc(CCNCc3cccnc3)c2c1,.,-0.3,4.8,44.9%,-9.3%,?
Nc1ccc2c3c(cccc13)CC2,39.8µM*,-0.1,0.8,-11.5%,-31.5%,?
COc1ccc(CNCCc2c[nH]c3ccccc23)c(OC)c1C,15.8µM*,7.8,7.4,?,5.62µM*,56.2µM*
CCN1C(=O)/C(=C/c2ccc(N(CC)CC)cc2OC)C(=O)NC1=S,35.5µM*,-1.8,14.6,6.9%,-23.7%,?
O=C1CCC(c2ccccc2)(C2CCN(Cc3ccccc3)CC2)C(=O)N1 (centres undefined),11.8%[59 µM],5.9,-14.6,33.9%,-9.0%,9.7%
Cc1ccccc1CN1C(=O)C(C)N=C(c2ccccc2)c2ccccc21 (centres undefined),-9.9%[59 µM],.,.,9.3%,-17.9%,2.0%
COC(=O)C1=Nc2ccccc2/C1=C\c1c(O)n(-c2ccc(Br)cc2)c(=O)[nH]c1=O,15.8µM*,-7.9,7.5,-11.1%,?,56.2µM*
COc1cccc(CNCCc2c[nH]c3ccccc23)c1,20.5%[2.33 µM],-15.6,-8.0,-24.9%,3.55µM*,79.4µM*
O=c1[nH]c(=O)n(-c2ccccc2)c(O)c1/C=C1/C(c2ccccc2)=Nc2ccccc21,?,0.7,-1.4,-9.8%,?,?
COc1ccc(CN2C(=O)NC(=O)/C(=C/c3ccc([N+](=O)[O-])s3)C2=O)cc1,8.91µM*,?,?,28.2µM*,22.4µM*,25.1µM*
CC(C)[C@@]1(NC(=O)[C@@H]2C=C3c4cccc5[nH]cc(c45)C[C@H]3N(C)C2)O[C@@]2(O)[C@@H]3CCCN3C(=O)[C@H](Cc3ccccc3)N2C1=O,8.91µM*,.,.,.,.,-34.8%
SMILES,G9a block,Six1-Eya2 inh,CtBP-E1A inh,HP1b binding inh,JMJD2A Tudor,BAZ2B inh
c1cnc(N2CCC3(CCNCC3)CC2)nc1,-3.6%[12.7 µM],.,.,.,.,.
c1ccc(N2CCCC3(CCNCC3)C2)nc1,-1.4%[12.7 µM],.,.,.,.,.
Cc1ccc(/C=C2\C(=O)NC(=O)N(CC3CCCO3)C2=O)s1 (centres undefined),?,3.0,0.0,27.0%,-23.4%,?
COc1cc2c(cc1O)[C@H]1Cc3ccc(OC)c(O)c3CN1CC2,1.8%[21.5 µM],.,.,.,.,.
CC(C)[C@@]1(NC(=O)[C@@H]2C[C@@H]3c4cccc5[nH]cc(c45)C[C@H]3N(C)C2)O[C@@]2(O)[C@@H]3CCCN3C(=O)[C@H](Cc3ccccc3)N2C1=O,?,4.7,7.2,5.3%,-30.9%,39.8µM*
COc1ccc(OC)c(-n2c(O)c(/C=C3\C(C)=Nc4ccccc43)c(=O)[nH]c2=O)c1,50.1µM*,2.4,-16.3,5.8%,-19.7%,-36.5%
COc1cccc(Cn2c(=O)oc3ccccc32)c1,20.4%,1.3,16.7,41.5%,9.1%,11.5%
COc1ccccc1C=C1C(=O)NC(=S)NC1=O,.,7.7,-1.2,?,20µM*,.
COc1ccc(NC(=O)CSc2oc(-c3cccs3)nc2S(=O)(=O)c2ccccc2)c(OC)c1,?,.,.,?,?,-18.9%
O=C1NC(=O)N(Cc2ccc(F)cc2)C(=O)/C1=C\c1ccc([N+](=O)[O-])s1,6.31µM*,?,-10.2,?,20µM*,35.5µM*
C=CCn1c(O)c(C=Nc2ccc(Cc3ccncc3)cc2)c(=O)[nH]c1=S,30.8%[0.501 µM],-0.5,1.8,48.4%,?,?
O=C(Nc1cccc(F)c1)N1CCC2(CC1)CCN(C(=O)Oc1ccccc1)CC2,-3.3%[12.7 µM],.,.,.,.,.
CCOc1cc(CNCCc2ccccc2F)ccc1OC,8.91µM*,0.1,.,-36.4%,44.7µM*,39.8µM*
CCC(Oc1ccc(Cl)cc1)C(=O)OC1CC2CCC(C1)N2C (centres undefined),13.4%[59 µM],.,.,.,.,.
CCOc1ccccc1N=Cc1c(O)n(C)c(=O)n(C)c1=O,50.1µM*,2.1,5.6,45.7%,-5.5%,0.8%
COc1ccc(/C=C/C=C2C(=O)NC(=S)NC2=O)cc1,.,-7.8,-2.1,-26.4%,-30.6%,.
C[C@]12CCC3C(CCC4=C(Cl)C(=O)CC[C@@]43C)C1CCC2O (some centres undefined),7.3%[12.7 µM],.,.,.,.,.
Cn1c(=O)c(Oc2ccc(F)cc2)c(O)c2ccccc21,?,-2.7,5.7,26.4%,1.0%,-2.2%
COc1ccccc1/C=C1\C(=O)NC(=S)N(c2ccccc2)C1=O,28.2µM*,-2.6,-2.9,25.7%,28.2µM*,-24.2%
CCN(CC)c1ccc(/C=C2\C(=O)NC(=O)N(CC3CCCO3)C2=O)cc1 (centres undefined),?,1.3,.,3.8%,-26.9%,?
